These results are taken from PubChem BioAssay (NCATS).

SMILES strings stand for the structures. Records with an inconclusive call do not appear. The source made the active and inactive calls. Unless noted, calls come from the whole dose curve; as a rule, active = well fitted inhibition curve with a large enough effect; inconclusive = small, poorly fitted or top-dose-only effect; inactive = flat fitted curve, though single readings scatter. Peptide text beside a SMILES is read from it.

Estrogen receptor (Homo sapiens), sequence (P03372 whole entry, looked up): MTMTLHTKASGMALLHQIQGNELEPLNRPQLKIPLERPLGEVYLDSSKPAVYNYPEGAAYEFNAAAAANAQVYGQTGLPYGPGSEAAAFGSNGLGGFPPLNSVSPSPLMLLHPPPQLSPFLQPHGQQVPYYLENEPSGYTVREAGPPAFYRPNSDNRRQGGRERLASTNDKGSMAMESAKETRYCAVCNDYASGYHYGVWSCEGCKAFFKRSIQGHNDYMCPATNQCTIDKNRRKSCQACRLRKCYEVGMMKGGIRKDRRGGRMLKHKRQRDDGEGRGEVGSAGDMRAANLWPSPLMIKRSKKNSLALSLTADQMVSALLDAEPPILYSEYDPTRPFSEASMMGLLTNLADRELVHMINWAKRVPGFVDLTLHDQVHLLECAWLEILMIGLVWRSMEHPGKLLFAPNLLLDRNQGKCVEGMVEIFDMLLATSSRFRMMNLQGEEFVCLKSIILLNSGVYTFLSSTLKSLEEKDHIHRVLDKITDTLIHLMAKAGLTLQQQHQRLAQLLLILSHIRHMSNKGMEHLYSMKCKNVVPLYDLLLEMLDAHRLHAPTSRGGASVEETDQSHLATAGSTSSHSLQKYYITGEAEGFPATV

For the first test, the target named is DNA dC->dU-editing enzyme APOBEC-3G (Homo sapiens) (UniProt Q9HC16). The test is described as follows: qHTS for inhibitors of Vif-A3G interactions: Validation (AID 588379). To be noted: Vif-A3G protein interaction assay; series mostly up to 46.1 µM. The gist of the method: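 Yellow fluorescence (Ex 488, Em 500-530) of Vif-coexpressing HeLa A3G-eYFP cells, scanned by Acumen cytometer, reports blocked A3G degradation. Cells plated at 700/well overnight at 37 deg C before compound addition, then a further overnight compound incubation at 37 deg C.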
DNA dC->dU-editing enzyme APOBEC-3G (Homo sapiens), sequence (Q9HC16 whole entry, looked up): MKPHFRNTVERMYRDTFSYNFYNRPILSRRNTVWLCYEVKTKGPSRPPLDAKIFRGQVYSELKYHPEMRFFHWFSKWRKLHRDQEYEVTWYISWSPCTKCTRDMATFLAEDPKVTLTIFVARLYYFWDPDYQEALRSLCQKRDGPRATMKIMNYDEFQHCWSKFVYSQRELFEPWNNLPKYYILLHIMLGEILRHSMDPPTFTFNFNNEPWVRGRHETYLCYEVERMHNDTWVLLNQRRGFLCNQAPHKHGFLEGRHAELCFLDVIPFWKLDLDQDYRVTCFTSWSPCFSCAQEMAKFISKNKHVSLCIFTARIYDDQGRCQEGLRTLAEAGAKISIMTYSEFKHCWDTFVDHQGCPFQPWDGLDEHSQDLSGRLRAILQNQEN
As for `COC(=O)[C@H]1[C@H]2CC3c4[nH]c5ccccc5c4CCN3C[C@@H]2CC[C@@H]1O` (some centres undefined), the result was inactive.

As to `CC(=O)N[C@@H](CC(=O)O)C(=O)N[C@@H](CCC(=O)O)C(=O)O` (Ac-Asp-Glu-OH), the call was inactive.

Regarding `CCCC(=O)Nc1ncnc2c1ncn2[C@@H]1O[C@@H]2COP(=O)(O)O[C@H]2[C@H]1OC(=O)CCC`, the molecule was classed as inactive.

On to `COC(=O)C1=C(C)NC(C)=C(C(=O)OCCCN2CCC(c3ccccc3)(c3ccccc3)CC2)[C@H]1c1cccc([N+](=O)[O-])c1`, for which the molecule was called inactive.

Turning to `Cc1cn([C@H]2C[C@H](O)[C@@H](CO)O2)c(=O)[nH]c1=O`, the molecule was classed as inactive.

Regarding `Cc1c(C)c2c(c(C)c1O)CC[C@@](C)(CCC[C@H](C)CCC[C@H](C)CCCC(C)C)O2`, the result was inactive.

As for `O=c1ccn([C@@H]2O[C@H](CO)[C@@H](O)[C@H]2O)c(=O)[nH]1`, the molecule was called inactive.

Regarding `OCc1ccccc1O[C@@H]1O[C@H](CO)[C@@H](O)[C@H](O)[C@H]1O`, the molecule was classed as inactive.

With `CC1=C(/C=C/C(C)=C/C=C/C(C)=C/CO)C(C)(C)CCC1`, the molecule was called inactive.

With `O=C(O)CC/C=C\CC[C@H]1[C@@H](N2CCCCC2)[C@@H](O)C[C@@H]1OCc1ccc(-c2ccccc2)cc1`, the result was inactive.

Consider `CC(Cc1ccc(O)c(O)c1)C(C)Cc1ccc(O)c(O)c1` (centres undefined), for which the result was inactive.

The next test addresses Estrogen receptor (Homo sapiens) (UniProt P03372). The test is described as follows: qHTS assay for small molecule antagonists of estrogen receptor alpha signaling (AID 588513; active = well fitted curve in the direction sought with a large enough effect in the signal ratio, with a control signal flat, not every such curve was filed as active; the % refers to the signal ratio). The conditions noted are these: ER-alpha-UAS-bla HEK293, beta-lactamase ratio, antagonist mode; series mostly up to 76.9 µM. The gist of the method:
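ER-alpha-UAS-bla GripTite HEK 293 cells in medium with 2% charcoal/dextran-treated FBS were preincubated 4 h at 37 C, dosed with compound (1:2 titration), stimulated with 0.5nM 17-beta-estradiol for 18 h, then read by CCF4 beta-lactamase fluorescence.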
Take `CCOc1ccc2c(c1)C(C)=CC(C)(C)N2`: the result was inactive.

`CCCCCCCC(=O)O`: the result was inactive.

On to `CC1=C2[C@@H]([C@H](C)CC[C@H]2/C=C(\C)C(=O)O)[C@H](O)C1`, for which the outcome was inactive.

`CC1(C)C(C=C(Cl)Cl)C1C(=O)OCc1cccc(Oc2ccccc2)c1` (centres undefined): the result was inactive.

Turning to `O=C(O)CCC(=O)C(=O)O`, the result was inactive.

In the case of `CC(O)CO` (centres undefined), the outcome was inactive.

As to `CC1=C(/C=C/C(C)=C/C=C/C(C)=C/CO)C(C)(C)CCC1`, the outcome was inactive.

As for `CC(C)=O`, the outcome was inactive.

As for `CCCCCCCC/C=C\CCCCCCCC(=O)O`, the result was inactive.

`CCOC(C)=O`: the outcome was inactive.

As for `CC1=CCC(C(C)(C)O)CC1` (centres undefined), the result was inactive.

Take `CCCCC/C=C\C/C=C\CCCCCCCC(=O)O`: the result was inactive.

In the case of `O=CCCCC=O`, the outcome was inactive.
